# Measured values as given in ChEMBL document CHEMBL1201862, “PubChem BioAssay data set” (2004).
# Hit rate of the full screen: of about 53,000 […], about 4,900 (9.2%) were called active. This is one part of a sample in which actives are shown more often than they occur. Cut-off read from the data, not from the text of the source: active = GI50 up to about 1.1 µM and inactive = higher. Potency and affinity values are given separately.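 1) Cells in 96-well plates. 2) Compound, 48 h, 5 concentrations. 3) Linear interpolation between surrounding doses. 4) Unreached endpoint = highest concentration. GI50 = concentration required for 50% inhibition of growth.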
# Test system: NCI-H522
# Assay: NCI tumour cell line growth inhibition, 48 h
row,Substance,GI50
1,"MERCURIC CHLORIDE, CHEMBL1374360",518 nM
2,"DIBUTYLDICHLOROSTANNANE, CHEMBL1088184",130 nM
3,"DICHLORODIPHENYLSTANNANE, CHEMBL1088185",1000 nM
